Values without a mark were called inactive. For part of these data: Entries with a potency or affinity are not part of this list. Active and inactive are the calls of the source. Unless noted, no rule for the calls is given here.
How the values were obtained:
[1] = antimalarial activity against Dd2 strain (AID 2302;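 active = growth inhibition above 50% at the single 2 µM test dose, taken to imply half-maximal potency below 2 µM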;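 also: 0% = DMSO untreated growth and 100% = chloroquine plus artemisinin killed control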); conditions: P. falciparum Dd2 in RBCs, LDH growth readout, 72 h; at 2 µM; active compounds read high
[2] = human hepatoma cell viability loss – ATP luminescence, cytotoxicity control for P. falciparum antimalarial project, primary screen (AID 2303;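 active = inhibition above 50%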;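 also: 0% = DMSO wells and 100% = digitonin-killed cells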); conditions: HepG2 viability, 24-48 h, at 10 µM, active compounds read high
[3] = target: L-lactate dehydrogenase (Plasmodium falciparum (isolate CDC / Honduras)) (UniProt Q27743); assay: PfLDH activity inhibition – cell lysate, 3D7 strain, counter-screen for P. falciparum growth inhibition project (AID 2304);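 also: 0% = vehicle and 100% = reference inhibitor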; conditions: P. falciparum 3D7 crude extract, LDH APAD/NBT absorbance; at 2 µM; active compounds read high
[4] = inhibition of 3D7 malaria parasite growth – strain 3D7 (AID 2306);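 also: 0% = DMSO wells and 100% = chloroquine plus artemisinin control wells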; conditions: P. falciparum 3D7 erythrocytic growth, LDH absorbance, 72 h; at 2 µM; active compounds read high
[5] = target: Calcium-dependent protein kinase 1 (Plasmodium falciparum (isolate 3D7)) (UniProt P62344); assay: PfCDPK1 kinase inhibitors, biochemical, TCAMS library (AID 1159585; cut-off not given, nearly all actives have IC50 up to about 0.98 µM;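 also: inhibitors leave more ATP so luminescence rises with inhibition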); conditions: recombinant PfCDPK1, Kinase-Glo ATP depletion luminescence
[6] = target: Plasmodium falciparum protein kinase 6 (PK6, PF3D7_1337100) (UniProt Q8IDW1); assay: PfPK6 kinase inhibitors, biochemical, TCAMS library (AID 1159586); conditions: recombinant PfPK6, Kinase-Glo ATP depletion luminescence
[7] = target: Protein kinase 7 (PK7), Plasmodium falciparum 3D7 (PF3D7_0213400) (UniProt Q7YTF7); assay: inhibition of Plasmodium PK7 catalytic activity – biochemical, TCAMS antimalarial set, Kinase-Glo luminescence (AID 1159587); conditions: recombinant PfPK7, Kinase-Glo ATP depletion luminescence
[8] = target: Calcium-dependent protein kinase 4 (Plasmodium falciparum (isolate 3D7)) (UniProt Q8IBS5); assay: PfCDPK4 kinase inhibitors, biochemical, TCAMS library (AID 1159588; cut-off not given, nearly all actives have IC50 up to about 0.91 µM); conditions: recombinant PfCDPK4, Kinase-Glo ATP depletion luminescence
Calcium-dependent protein kinase 4 (Plasmodium falciparum (isolate 3D7)), sequence (Q8IBS5 whole entry, looked up): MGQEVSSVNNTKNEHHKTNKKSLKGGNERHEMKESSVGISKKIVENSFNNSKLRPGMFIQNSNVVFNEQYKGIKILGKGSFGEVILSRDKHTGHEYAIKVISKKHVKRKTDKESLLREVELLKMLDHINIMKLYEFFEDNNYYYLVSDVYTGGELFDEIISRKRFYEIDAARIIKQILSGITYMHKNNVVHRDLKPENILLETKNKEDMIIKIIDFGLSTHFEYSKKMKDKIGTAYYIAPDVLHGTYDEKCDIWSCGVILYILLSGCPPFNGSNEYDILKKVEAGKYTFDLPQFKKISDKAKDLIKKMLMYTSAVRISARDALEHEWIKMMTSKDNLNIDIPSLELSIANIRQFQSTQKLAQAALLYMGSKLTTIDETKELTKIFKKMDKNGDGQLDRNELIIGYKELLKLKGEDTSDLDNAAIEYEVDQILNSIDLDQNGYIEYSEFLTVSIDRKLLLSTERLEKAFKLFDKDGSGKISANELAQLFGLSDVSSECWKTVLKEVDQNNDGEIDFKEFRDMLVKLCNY

Plasmodium falciparum protein kinase 6 (PK6, PF3D7_1337100), sequence (Q8IDW1 1-305): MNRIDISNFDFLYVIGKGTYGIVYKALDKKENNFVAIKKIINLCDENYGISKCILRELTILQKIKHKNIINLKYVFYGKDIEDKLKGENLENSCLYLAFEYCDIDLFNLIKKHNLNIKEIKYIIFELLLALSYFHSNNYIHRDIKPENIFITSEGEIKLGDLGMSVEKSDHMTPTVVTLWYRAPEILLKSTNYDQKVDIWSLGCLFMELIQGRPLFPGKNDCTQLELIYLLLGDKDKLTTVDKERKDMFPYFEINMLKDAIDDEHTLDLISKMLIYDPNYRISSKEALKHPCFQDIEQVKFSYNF
Protein kinase 7 (PK7), Plasmodium falciparum 3D7 (PF3D7_0213400), sequence (Q7YTF7 1-343): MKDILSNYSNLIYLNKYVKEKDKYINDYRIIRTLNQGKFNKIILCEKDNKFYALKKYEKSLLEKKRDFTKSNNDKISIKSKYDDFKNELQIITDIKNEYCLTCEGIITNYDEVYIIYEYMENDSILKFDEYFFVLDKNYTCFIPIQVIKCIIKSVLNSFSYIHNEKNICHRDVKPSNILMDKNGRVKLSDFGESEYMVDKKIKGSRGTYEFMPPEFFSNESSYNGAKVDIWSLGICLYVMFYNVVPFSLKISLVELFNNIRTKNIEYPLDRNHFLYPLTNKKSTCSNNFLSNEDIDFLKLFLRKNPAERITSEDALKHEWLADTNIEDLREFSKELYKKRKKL
L-lactate dehydrogenase (Plasmodium falciparum (isolate CDC / Honduras)), sequence (Q27743 whole entry, looked up): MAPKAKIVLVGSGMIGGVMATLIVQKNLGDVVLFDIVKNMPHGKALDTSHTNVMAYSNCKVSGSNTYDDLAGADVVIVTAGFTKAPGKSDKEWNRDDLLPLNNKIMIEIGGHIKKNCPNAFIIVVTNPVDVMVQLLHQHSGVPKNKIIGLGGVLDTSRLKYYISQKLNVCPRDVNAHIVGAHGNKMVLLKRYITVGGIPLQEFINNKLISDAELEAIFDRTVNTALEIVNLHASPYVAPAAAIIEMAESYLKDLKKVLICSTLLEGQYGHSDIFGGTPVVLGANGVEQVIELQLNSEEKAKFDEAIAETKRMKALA
Calcium-dependent protein kinase 1 (Plasmodium falciparum (isolate 3D7)), sequence (P62344 whole entry, looked up): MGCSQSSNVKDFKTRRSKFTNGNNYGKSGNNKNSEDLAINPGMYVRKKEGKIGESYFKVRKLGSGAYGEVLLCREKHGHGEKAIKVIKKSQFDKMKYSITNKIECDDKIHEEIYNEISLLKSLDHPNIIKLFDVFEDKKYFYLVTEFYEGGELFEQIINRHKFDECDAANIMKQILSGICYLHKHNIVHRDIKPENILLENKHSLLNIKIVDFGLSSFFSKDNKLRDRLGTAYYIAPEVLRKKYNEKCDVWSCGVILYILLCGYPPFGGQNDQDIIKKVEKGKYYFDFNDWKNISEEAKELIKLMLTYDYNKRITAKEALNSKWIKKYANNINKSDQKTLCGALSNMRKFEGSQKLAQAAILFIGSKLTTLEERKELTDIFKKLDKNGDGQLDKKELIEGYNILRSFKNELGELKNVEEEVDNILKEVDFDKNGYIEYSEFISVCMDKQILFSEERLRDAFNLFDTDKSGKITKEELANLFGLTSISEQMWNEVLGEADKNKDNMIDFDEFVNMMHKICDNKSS

Row | Structure (SMILES) | growth inhibition [1] | inhibition [2] | inhibition [3] [%] | growth inhibition [4] | outcome [5] | outcome [6] | outcome [7] | outcome [8]
1 | CN1CCN(CC(=O)Nc2cccc(-c3ccc(-c4nc5ccc(F)cc5[nH]4)s3)c2)CC1 | 94% (active) | 71% (active) | -4 | 101% (active) | inactive | inactive | inactive | inactive
2 | Oc1ccc(CCNCCCCCCNCCc2ccc(-c3ccccc3)cc2)cc1O | 8% | 72% (active) | 1 | 101% (active) | inactive | inactive | inactive | inactive
3 | O=C(Nc1cccc(-c2ccc(-c3nc4ccc(C(F)(F)F)cc4[nH]3)cc2)c1)c1cccnc1 | 97% (active) | 73% (active) | -9 | 101% (active) | inactive | inactive | inactive | inactive
4 | O=C(Nc1ccc(OC2CCN(Cc3ccccc3)C2)c(Cl)c1)c1ccsc1 (configuration not stated) | 75% (active) | 12% | 1 | 93% (active) | inactive | inactive | inactive | inactive
5 | CCCNCc1ccc(-c2ccc(CN(Cc3cnc(C)cn3)C(=O)/C=C/c3ccccc3C)cc2)nc1 | 15% | 7% | 5 | 95% (active) | inactive | inactive | inactive | inactive
6 | CN=C(N)c1ccc(NC(=O)c2ccc(C(=O)Nc3ccc(C(N)=NC)cc3)cc2)cc1 | 91% (active) | 6% | 0 | 96% (active) | inactive | inactive | inactive | inactive
7 | CN1CCN(CCCN(Cc2csc(-c3ccc(CNCc4ccccc4)cc3)n2)C(=O)c2cc(F)cc(F)c2)CC1 | 53% (active) | 60% (active) | -2 | 97% (active) | inactive | inactive | inactive | inactive
8 | Cc1cccc(NC(=O)c2cnc(N3CCN(c4ccncc4)CC3)c(Cl)c2)c1 | 54% (active) | 36% | -2 | 100% (active) | inactive | inactive | inactive | inactive
9 | CCCCSc1nc2c(c(=O)n1Cc1ccco1)C1(CCCCC1)Cc1ccccc1-2 | 78% (active) | 13% | 2 | 96% (active) | inactive | inactive | inactive | inactive
10 | CC(C)(C)C1CC(=O)C[C@@H]2C(=O)N(C3CCCCC3)C(=O)[C@H]12 (some centres not stated) | 27% | -2% | -2 | 97% (active) | inactive | inactive | inactive | inactive
11 | O=C(Nc1cccc(CN2CCCN(CC3CC3)CC2)c1)c1ccc(Cl)c(Cl)c1 | 5% | 13% | 4 | 92% (active) | inactive | inactive | inactive | inactive
12 | COc1ccc2oc(=O)c(C#N)c(O)c2c1 | -4% | -2% | 2 | 99% (active) | inactive | inactive | inactive | inactive
13 | Oc1ccc(CCCNc2nc(NCc3ccccc3-c3ccccc3)nc(NC3CCNCC3)n2)cc1 | 2% | -1% | 6 | 97% (active) | inactive | inactive | inactive | inactive
14 | O=C(NCCN1CCC(NC(=O)c2ccc(-c3ccccn3)s2)CC1)c1cccc(C(F)(F)F)c1 | 24% | 4% | -4 | 97% (active) | inactive | inactive | inactive | inactive
15 | CN1CCC(C(=O)N(Cc2ccc(-c3ccc(CNCCc4ccc(S(C)(=O)=O)cc4)cn3)cc2)Cc2ccc3c(c2)OCO3)CC1 | 51% (active) | 16% | -3 | 91% (active) | inactive | inactive | inactive | inactive
16 | CN(C)CCN(C)Cc1ccc(-c2cccc(NC(=O)c3ccc(Cl)cc3)c2)cc1 | 71% (active) | 69% (active) | -5 | 97% (active) | inactive | inactive | inactive | inactive
17 | O=C(N[C@@H](Cc1ccccc1)[C@H](O)CNC1CCc2ccccc2C1)c1cc(C2CCCC2)cc(N2CCCC2=O)c1 (some centres not stated) | 76% (active) | 23% | -4 | 99% (active) | inactive | inactive | inactive | inactive
18 | CO/C(=C\C=C\c1cc2cc(Cl)c(Cl)cc2[nH]1)C(=O)NCCCN1CCN(c2cccc(OCC(=O)Nc3cccc(C(=O)c4ccccc4)c3)c2)CC1 | 88% (active) | 48% | 2 | 94% (active) | inactive | inactive | inactive | inactive
19 | COc1cc(CNC[C@@H](O)[C@H](Cc2ccccc2)NC(=O)c2cc(C3CCCC3)cc(N3CCCS3(=O)=O)c2)cc(OC)c1 | 94% (active) | 31% | 2 | 95% (active) | inactive | inactive | inactive | inactive
20 | CCn1c(-c2ccccc2)cc2nnc3ccccc3c21 | 87% (active) | 34% | 5 | 92% (active) | inactive | inactive | inactive | inactive

Row | Structure (SMILES) | growth inhibition [1] | inhibition [2] | inhibition [3] [%] | growth inhibition [4] | outcome [5] | outcome [6] | outcome [7] | outcome [8]
21 | O=C(NCCc1ccccc1)N(Cc1cccc(-c2ccc(CNC3CCCC3)cc2)c1)C1CCN(Cc2ccccc2)CC1 | 84% (active) | 36% | 0 | 98% (active) | inactive | inactive | inactive | inactive
22 | OC(CNCc1ccccc1OCc1ccccc1)c1cc(Br)cs1 (configuration not stated) | 88% (active) | 16% | 5 | 97% (active) | inactive | inactive | inactive | inactive
23 | COc1ccc2nccc(NCC3(O)CCN(CCc4ccc5c(c4)OCCO5)CC3)c2n1 | 87% (active) | 35% | 3 | 100% (active) | inactive | inactive | inactive | inactive
24 | COc1cccc2cc(C(=O)N[C@@H](CC(C)C)C(=O)N[C@H](/C=N/NC(=O)N3CCN(C)CC3)CCc3ccccc3)oc12 | 73% (active) | 1% | 4 | 85% (active) | inactive | inactive | inactive | inactive
25 | COc1cc(NC(=O)c2cc([N+](=O)[O-])ccc2NC(=O)CNC2CCCCC2C)cc(OC)c1 (configuration not stated) | 78% (active) | -2% | 3 | 87% (active) | inactive | inactive | inactive | inactive
26 | COc1ccc2nccc([C@@H](O)CN3CCC(NCc4nc5c(F)cc(F)cc5[nH]4)CC3)c2c1 | 64% (active) | 19% | 0 | 99% (active) | inactive | inactive | inactive | inactive
27 | Cc1cc(N2CCCC2)nc(Nc2ccc(NC(=O)C(C)C)cc2)n1 | 36% | 40% | 2 | 97% (active) | inactive | inactive | inactive | inactive
28 | Cc1ccc(NC(=O)c2ccc(CN3CCCN(Cc4cccc(O)c4)CC3)cc2)cc1C | 25% | 33% | 4 | 98% (active) | inactive | inactive | inactive | inactive
29 | CCCCCCCN1CC[C@@H](CCCc2ccnc3ccc(OCC4CCCNC4)cc23)[C@@H](CC)C1 (some centres not stated) | 100% (active) | 99% (active) | -1 | 98% (active) | inactive | inactive | inactive | inactive
30 | COc1cc(F)c2ncc(C#N)c(CCN3CCC(NCc4ccc5c(c4)OCCO5)CC3)c2c1 | 59% (active) | 5% | -7 | 97% (active) | inactive | inactive | inactive | inactive
31 | Cc1[nH]c(C)c(C(F)(F)F)c(=O)c1-c1ccc(Oc2ccc(OC(F)(F)F)cc2)cc1 | 96% (active) | 0% | -6 | 97% (active) | inactive | inactive | inactive | inactive
32 | COc1ccc2nccc([C@@H](O)CN3CCC(NC(=O)C(c4cc5ccccc5o4)N4CCN(C(c5ccccc5)c5ccccc5)CC4)CC3)c2c1 (some centres not stated) | 100% (active) | 18% | -4 | 100% (active) | inactive | inactive | inactive | inactive
33 | Cc1cccc2[nH]c(-c3ccc(-c4ccc(CNCC5CCCO5)cc4)cc3)nc12 (configuration not stated) | 81% (active) | 36% | -4 | 101% (active) | inactive | inactive | inactive | inactive
34 | O=C(NCC1CCC(C(=O)NCc2cccc(C(F)(F)F)c2)CC1)c1ccc(O)c(-c2ccc(Cl)c(Cl)c2)c1 (configuration not stated) | 41% | 5% | 0 | 98% (active) | inactive | inactive | inactive | inactive
35 | Nc1nonc1-c1nc2c(-c3cccc(Cl)c3)nccc2n1CCCNC(=O)Cc1ccc(Cl)cc1 | 92% (active) | -4% | -2 | 94% (active) | inactive | inactive | inactive | inactive
36 | O=C(NC(c1ccccc1)c1ccccc1)C(c1cc2ccccc2o1)N1CCN(C(c2ccccc2)c2ccccc2)CC1 (configuration not stated) | 78% (active) | -1% | -1 | 95% (active) | inactive | inactive | inactive | inactive
37 | COc1ccc2c(=O)c3ccc(OC)cc3[nH]c2c1 | 75% (active) | 12% | 1 | 93% (active) | inactive | inactive | inactive | inactive
38 | COc1ccc(-c2ccc(NC(=O)c3ccc(C#N)cc3)cc2)cc1CN1CCN(C)CC1 | 49% | 21% | 1 | 93% (active) | inactive | inactive | inactive | inactive
39 | Cc1ccccc1C1CCN(C2CCC(NC(=O)c3cc4cc(Cl)ccc4o3)CC2)CC1 (configuration not stated) | 30% | 22% | -2 | 89% (active) | inactive | inactive | inactive | inactive
